The structures appear in SMILES notation. Hit rate of the full screen: of about 330,000 compounds, about 4,200 (1.3%) were called active. A call without a number means that no potency is given here. Inconclusive results (about 6%) are left out. The sample holds actives, similar compounds and a random draw of the others, so the mix is not that of the screen. Calls come from the whole dose curve; as a rule, active = well fitted activation curve with a large enough effect; inconclusive = small, poorly fitted or top-dose-only effect; inactive = no such curve, though single readings can be large or run the other way.
Potency is the fitted concentration of half-maximal effect.

This experiment in a line: qHTS screen for small molecules that induce genotoxicity in human embryonic kidney (HEK293T) cells expressing luciferase-tagged ELG1. Note: nearly all actives have a fitted effect of over 60% in size. The conditions noted are these: HEK293T ELG1-luciferase reporter, luminescence, 16 h; series mostly up to 46 µM. The gist of the method:
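Screening used a luciferase reporter fused to human ELG1 in HEK293T cells. Luminescence was read on a CCD plate imager after 16 hr exposure and 30 min ONE-Glo incubation.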
(qHTS replaces the single test concentration by a dilution series.)
With `O=C1c2ccccc2[C@@H]2C[C@@H](O)[C@H](Nc3ccccc3Cl)CCN12`, the Potency result is “inactive”.
As for `CC(C)CC1(C)NC(=O)N(CC(=O)Nc2ccc3c(c2)OCCO3)C1=O` (stereo unspecified), the Potency result is “inactive”.
For `COc1cc2ccccc2cc1C(=O)Nc1ccncc1` the value was 16.4 µM (active); for `O=C(Nc1cccnc1)c1cc(Cl)ccc1Cl`, “inactive”; for `Cc1noc(C)c1S(=O)(=O)N(C)C[C@H]1Oc2ccc(NC(=O)C3CCCCC3)cc2C(=O)N([C@H](C)CO)C[C@@H]1C`, “inactive”.
For the compound `COc1ccc2[nH]c3c(c2c1)CCN1C(=O)C(CC(=O)NCc2cccc(C(F)(F)F)c2)C[C@H](C(=O)N2CCOCC2)[C@@]31C` (stereo partly specified), the Potency result is “inactive”.
As for `O=C(c1ccc(N2CCOCC2)c([N+](=O)[O-])c1)N1CCN(c2ccccc2F)CC1`, the Potency entry is “inactive”.
The same measure for `C=CC[C@@H](CC(=O)NCCO)C(=O)N[C@H](C)COC(=O)[C@@H](CC=C)CC(=O)OC(C)(C)C`: “inactive”; for `COc1cc(/C=N\Nc2nc(-c3cccs3)c(NC(C)=O)s2)ccc1O`: “inactive”.
As for `Cc1ccc(NC(=O)C2CCC(C(C)(C)C)CC2)cc1S(=O)(=O)N1CCOCC1` (stereo unspecified), the Potency entry was “inactive”.
With `O=C(Nc1ccc2c(c1)OCCO2)c1cnccn1`, the Potency was 5.8 µM (active).
Turning to `CCN1C(=O)c2cccc3c(N)ccc1c23`, the Potency is 20.6 µM (active).
Take `COc1ccc2nc(NC(=O)c3ccc(Br)s3)sc2c1`: the Potency is 2.82 µM (active).
For `O=c1c2ccccc2ncn1/N=C/c1ccccc1`, the Potency was 3.66 µM (active).
The same measure for `Cc1cc(S(=O)(=O)N2CCOCC2)ccc1OCC(=O)N1CCOCC1`: “inactive”.
On to `COc1ccccc1Nc1ncnc2c1oc1ccccc12`, for which the Potency was 14.6 µM (active).
Take `Cc1ccccc1Nc1nc(N)nc(CN2CCN(c3ccccn3)CC2)n1`: the Potency entry is “inactive”.
For `COc1ccc2c(Cl)c(C(=O)NCc3ccco3)sc2c1` the value was 10 µM (active); for `COc1ccc(NC(=O)CNc2cc(S(=O)(=O)N3CCOCC3)ccc2N2CCOCC2)c(OC)c1`, “inactive”.
Consider `O=C1NC(Cc2ccc(O)cc2)c2nc3ccc(Cl)cc3c(=O)n2-c2ccccc21` (stereo unspecified), for which the Potency result was “inactive”.
In the case of `COc1ccc(N=Cc2c(O)[nH]c3ccccc23)cc1OC`, the Potency is 14.6 µM (active).
For `Cc1ccc(C)c(NC(=O)c2ccc(OC(=O)c3ccco3)cc2)c1` the value was “inactive”; for `COc1ccccc1Oc1ccc(N/C=C2/CCCC2=O)cc1`, “inactive”.
For `COc1ccc(NC(=O)N(C)C[C@H]2Oc3ccc(NC(=O)C4CC4)cc3C(=O)N([C@H](C)CO)C[C@@H]2C)cc1` the value was “inactive”; for `N#CCC(=O)Nc1ccc(C(=O)OCC(=O)Nc2sc3c(c2C#N)CCCC3)cc1`, “inactive”.
The same measure for `COc1ccc(CN2C(CC(=O)Nc3cccnc3)c3ccc(C(F)(F)F)cc3S2(=O)=O)cc1` (stereo unspecified): “inactive”; for `CC(C)(C)NC(=O)NC(=O)COC(=O)Cc1ccc(Cl)cc1Cl`: “inactive”; for `CCC1CCCCN1C(=S)NC(=O)c1ccco1` (stereo unspecified): “inactive”.
Consider `Cc1cccc(C)c1OCCN1CCOCC1`, for which the Potency entry was “inactive”.
The same measure for `O=C(Nc1ncccc1O)c1ccc(S(=O)(=O)N2CCCC2)cc1`: “inactive”; for `Cc1nn2c(=O)cc(COC(=O)c3ccc(NC(=O)C(C)(C)C)cc3)nc2s1`: “inactive”.
The same measure for `O=C1CN(C(=O)COC(=O)/C=C/c2ccc(F)cc2)c2ccccc2N1`: “inactive”; for `COc1cccc(CNC(C)C(=O)Nc2ccc(S(=O)(=O)N3CCCC3)cc2)c1` (stereo unspecified): “inactive”; for `O=C(CN1C(=O)c2cccc3cccc1c23)Nc1ccccc1`: “inactive”.
On to `C[C@H]1CN([C@@H](C)CO)C(=O)Cc2cc(NS(C)(=O)=O)ccc2O[C@@H]1CN(C)CC1CC1`, for which the Potency result was “inactive”.
As to `Cc1ccc(-n2c(C)cc(C(=O)CN3C(=O)C(=O)N(C4CCCC4)C3=O)c2C)cc1`, the Potency result was “inactive”.
The same measure for `CCN(C(=O)CSc1nnnn1-c1ccc(OC)cc1)C1CCS(=O)(=O)C1` (stereo unspecified): “inactive”.
Consider `COc1cccc(NC(=O)COC(=O)c2ccc3ccccc3n2)c1`, for which the Potency result is “inactive”.
In the case of `CCOC(=O)C1=C(C)N(C[C@@H]2CC[C@@H](Cc3ccc(-c4ccccc4)cc3)O2)C(=O)NC1c1ccc([N+](=O)[O-])cc1` (stereo partly specified), the Potency result was “inactive”.
In the case of `CCN(CC)c1ccc(/C=N/NC(=O)CNC(=O)c2cccnc2)cc1`, the Potency result was “inactive”.
With `COc1ccc(-c2csc(NC(=O)COC(=O)Cc3ccc(Cl)cc3Cl)n2)cc1`, the Potency was 23.1 µM (active).
Take `C1=C(CCNc2ncnc3c2cnn3-c2ccccc2)CCCC1`: the Potency was 2.31 µM (active).
Regarding `O=C(Nc1ccccc1)c1ccc(NC(=O)c2cccs2)cc1`, the Potency result was “inactive”.
For `CCCCOc1ccc(C(=O)NCC(=O)OCC(=O)c2c(N)n(C)c(=O)n(C)c2=O)cc1` the value was “inactive”; for `COc1ccccc1Cc1nc(-c2ccc(C)cc2)no1`, 18.4 µM (active).
The same measure for `COc1ccccc1CNS(=O)(=O)c1ccc(C)cc1`: “inactive”; for `CCCCCOC(=O)NCCOC(=O)Nc1ccc(C(=O)OCC)cc1`: “inactive”.
Consider `C=CCN(C(=O)Nc1ccc2c(c1)nc(C)n2C)c1ccccc1`, for which the Potency result was “inactive”.
For `Cc1ccc(C(=O)NC2CCCC(C)C2C)cc1S(=O)(=O)N1CCCCC1` (stereo unspecified) the value was 18.3 µM (active); for `O=C(CN1C(=O)NC(Cc2c[nH]c3ccccc23)C1=O)Nc1ccccc1C(F)(F)F` (stereo unspecified), “inactive”; for `Cn1nnnc1SCC(=O)Nc1cccc(S(=O)(=O)N2CCCCC2)c1`, “inactive”.
With `COC(=O)c1cc(OC)c(OC)cc1NC(=O)CSc1ccc(C)cc1`, the Potency result was “inactive”.
The same measure for `CC(C)c1nc2cc(C(=O)NC(C)c3cnn(C)c3)ccc2o1` (stereo unspecified): “inactive”.
For `O=C(C[n+]1cc(Br)cc2ccccc21)c1ccc(F)cc1` the value was “inactive”.
`CCCc1cc(C(=O)N2CCCC(CO)(CCCc3ccccc3)C2)n(C)n1` (stereo unspecified): the Potency result was “inactive”.
For `O=C(c1cc(-c2ccc(F)cc2)on1)N1CCN(c2ccc(F)cc2)CC1` the value was “inactive”; for `O=C(CNC(=O)c1ccccc1)NCC(=O)OCC(=O)c1ccccc1`, “inactive”; for `O=C(CN1CCN(c2ccccn2)CC1)N1CCc2ccccc21`, “inactive”.
Take `Cc1ccc(C(=O)NNC(=O)c2ccncc2)cc1S(=O)(=O)N1CCCCC1`: the Potency entry is “inactive”.
For `C/C(=N\NC(=O)c1ccoc1C)c1ccccc1O` the value was 18.3 µM (active); for `O=C(CN1C(=O)NC2(CCCCCC2)C1=O)NCc1ccc(F)cc1`, “inactive”; for `COc1ccccc1N(CCOc1ccccc1)S(=O)(=O)c1ccccc1`, “inactive”.
Consider `c1ccc2[nH]c(-c3nc4ccccc4[nH]3)nc2c1`, for which the Potency was 1.03 µM (active).
For `Cc1ccccc1CC1(CO)CCCN(C(=O)c2cc(-c3ccccc3)no2)C1` (stereo unspecified) the value was “inactive”; for `COc1ccc2c(CC(=O)NNC(=O)c3ccccc3F)coc2c1`, “inactive”; for `O=C(COC(=O)c1ccccc1C(=O)c1ccccc1)c1ccco1`, “inactive”.
The same measure for `C/C(=N\NC(=O)c1ccccc1F)c1ccccn1`: 3.66 µM (active); for `CN1C(=O)c2cccc3c(N)ccc(c23)C1=O`: “inactive”.
The same measure for `Cc1cccc(NC(=O)CN2C(=O)c3ccccc3C2=O)c1C`: “inactive”; for `O=C(CNC(=O)c1n[nH]c2ccccc12)Nc1cc(Cl)ccc1Cl`: “inactive”.
In the case of `CNC[C@H]1Oc2c(NC(=O)C3CCCCC3)cccc2C(=O)N([C@H](C)CO)C[C@@H]1C`, the Potency entry was “inactive”.
Turning to `CCOC(=O)c1oc2ccccc2c1NC(=O)c1cccs1`, the Potency result is “inactive”.
In the case of `COc1ccc(CNC(=O)COC(=O)c2sccc2C)cc1OC`, the Potency result is “inactive”.
For `CCN(CC)CCCNC(=O)COc1ccc2oc3c(c2c1)CCCC3`, the Potency entry is “inactive”.
In the case of `O=C(NC(=S)Nc1ccc(Br)cc1F)C1CCCCC1`, the Potency entry is “inactive”.
In the case of `O=C(COC(=O)c1ccccc1O)NCc1ccco1`, the Potency result was “inactive”.
For `CN(CC(=O)NCCc1ccc(S(N)(=O)=O)cc1)CC(=O)Nc1ccc(Cl)cc1`, the Potency result is “inactive”.
The same measure for `COc1ccc(C(=O)COC(=O)CN2C(=O)C3CC=CCC3C2=O)c(OC)c1` (stereo unspecified): “inactive”; for `COc1cccc(C(=O)Nc2nc3ccc(S(C)(=O)=O)cc3s2)c1`: “inactive”.
`COc1ccccc1NC(=O)c1ccc(C)s1`: the Potency is 11.6 µM (active).
With `Cc1cc(Cl)c(S(=O)(=O)Nc2ccc3c(c2)OCCO3)cc1OCC(N)=O`, the Potency was 23.1 µM (active).
For `CC(C)(C)OC(=O)C[C@@H]1C/C=C\C[C@@H](CC(=O)N(CCO)Cc2ccccc2)C(=O)N[C@H](Cc2ccccc2)COC1=O` the value was “inactive”; for `COc1cccc(C(=O)Nc2cccnc2)c1OC`, “inactive”.
Turning to `Cc1cc(C(=O)COc2ccccc2Cl)c(C)n1C1CC1`, the Potency entry was “inactive”.
As for `CS(=O)(=O)N1CCN(c2cccc(Cl)n2)CC1`, the Potency result was “inactive”.
On to `O=C(Nc1cccc(S(=O)(=O)NC2=NCCC2)c1)c1ccc(F)cc1F`, for which the Potency entry was “inactive”.
The same measure for `Cc1noc(C)c1C(=O)Nc1ccccn1`: “inactive”; for `O=C(NNc1ncnc2c1cnn2-c1ccccc1)c1ccco1`: “inactive”.
Take `O=C(Cc1ccccc1)NNC(=O)C1CCN(c2ncccn2)CC1`: the Potency entry was “inactive”.
On to `C=CC[C@@H](Cc1ccc(F)cc1)C(=O)OC[C@H]1CCCN1C(=O)[C@H](CC=C)CC(=O)N(CCO)Cc1ccccc1`, for which the Potency result was “inactive”.
For `CCCCC(=O)Nc1ccc(C(=O)Nc2cc(C(F)(F)F)ccc2Cl)cc1` the value was “inactive”; for `CN(CCO)c1ccc(/C=N/Nc2nncc3ccccc23)cc1`, 0.116 µM (active).
Turning to `Cc1ccc(-c2noc(CSc3nnc(-c4ccncc4)n3-c3ccc(F)cc3)n2)cc1`, the Potency entry was “inactive”.
For `COc1ccc(C(=O)Cc2cnn(-c3ccccc3)c2)c(O)c1` the value was 18.4 µM (active); for `Oc1c(Br)cccc1/C=N/Nc1c(F)c(F)c(F)c(F)c1F`, “inactive”; for `CCN(c1ccccc1)S(=O)(=O)c1ccc(C(=O)Nc2ccccc2OC)cc1`, “inactive”.

The values above are taken from PubChem BioAssay AID504466 (National Center for Advancing Translational Sciences (NCATS), 2011).
